Bioassay records deposited in PubChem BioAssay by National Center for Advancing Translational Sciences (NCATS).
In the library only some 2.4% were active in any assay of this set; here they are far more common.
AmpC det inh = Promiscuous and Specific Inhibitors of AmpC Beta-Lactamase (assay with detergent); P00811; AID 584, 2007; hit rate 0.09% among 71,000; purified AmpC, nitrocefin hydrolysis with detergent; Potency, µM (highest dose often 28.7 µM); active = well fitted curve in the direction sought with a large enough effect; inconclusive = small, poorly fitted or top-dose-only effect
Target sequence (P00811 whole entry, looked up): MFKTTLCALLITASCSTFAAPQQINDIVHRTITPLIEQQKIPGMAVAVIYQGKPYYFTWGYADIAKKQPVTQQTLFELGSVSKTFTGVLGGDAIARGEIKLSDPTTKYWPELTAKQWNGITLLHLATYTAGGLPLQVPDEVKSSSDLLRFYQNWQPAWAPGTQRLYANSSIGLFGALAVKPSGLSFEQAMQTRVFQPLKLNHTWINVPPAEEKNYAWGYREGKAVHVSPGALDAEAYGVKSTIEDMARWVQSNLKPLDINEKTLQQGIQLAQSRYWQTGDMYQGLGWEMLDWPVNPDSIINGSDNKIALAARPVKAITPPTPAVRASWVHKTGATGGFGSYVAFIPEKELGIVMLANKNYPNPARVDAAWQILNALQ
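E. coli AmpC (5.3 nM) in 20 mM phosphate pH 7.0 with 0.01% Triton X-100, preincubated 15 min RT with compound; nitrocefin (2 uL of 800 uM stock) hydrolysis followed by 480 nm absorbance every 20 s over 4 min.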
AmpC nodet inh = Promiscuous and Specific Inhibitors of AmpC Beta-Lactamase (assay without detergent); P00811; AmpC nitrocefin hydrolysis, absorbance 480 nm, no detergent; Potency, µM (top dose mostly 28.7 µM); hit rate 1.8% among 71,000
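AmpC, 20 mM phosphate pH 7.0; 15 min cpd preinc, RT; start with nitrocefin (800 uM stock); A480 kinetic read, 20 s intervals, 4 min. No-enzyme wells = negative control.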
Prx2 Sm inh = Schistosoma Mansoni Peroxiredoxins (Prx2) | Potency, µM | hit rate 0.07% among 65,000 | S. mansoni Prx2 activity coupled to TGR/GSH (TGR is thioredoxin glutathione reductase), NADPH fluorescence loss, qHTS
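Activity is read as the drop in NADPH fluorescence (365/450 nm), recorded every 30 sec for 8 min after H2O2 addition. Prx2 is coupled to TGR-driven NADPH oxidation through glutathione, in phosphate buffer pH 7.4.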
Anthrax LT inh = qHTS Assay for Anthrax Lethal Toxin Internalization; AID 912, 2007; Potency, µM (top dose mostly 40 µM), usual class: inhibitors; hit rate 0.67% among 70,000; Cells, anthrax lethal toxin internalization, FRET ratio (460/530); also: nearly all actives have a fitted effect of over 50% in size
Hits are given with their value; – = inactive; ? = inconclusive; · = no result shown; [ ] = remark or other dose. Unless noted, calls follow the shape of the full dose curve.

SMILES	AmpC det inh	AmpC nodet inh	Prx2 Sm inh	Anthrax LT inh
CN1CCN(c2ncnc3ccc(-c4ccccc4C#N)cc23)CC1	–	–	–	?
CC(CCc1ccco1)NC(=O)Cn1ncc2c(=O)oc3ccccc3c21 (stereo not drawn)	–	3.98µM[single pt active]	–	–
Cc1oc2c(O)c(O)ccc2c(=O)c1-c1cnn(-c2ccccc2)c1	–	–	·	7.94µM
O=C1CCc2cc(S(=O)(=O)NC(Cc3ccccc3)C(=O)NC3CCCCC3)ccc2N1 (stereo not drawn)	–	3.98µM[single pt active]	–	–
Cc1ccc(C)c(NC(=O)c2nnn(Cc3ccccc3)c2N)c1	–	–	–	–
COc1ccccc1C(=O)Nc1ccc2c(c1)OCCO2	–	–	–	–
CC1CCN(C(=O)CSc2nnc(Cc3cc(=O)[nH]c(=O)[nH]3)n2-c2ccc(Cl)cc2)CC1	–	3.98µM[single pt active]	–	–
